Assay results taken from PubChem BioAssay (NCI).
About 83,000 compounds went through this panel and 20% of them were active in at least one assay; those are over-represented in the sample as a whole.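 Growth was measured after 48 h exposure to one concentration of compound in 96-well plates. Values under 10 count as active.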 The source made the active and inactive calls.

What was measured:
Assay in all cases: NCI-60 one-dose screen, 48 h (100 = growth as untreated, 0 = no growth, -100 = all killed)
Details in all cases: 10 µM unless noted
SN12C renal = test system: SN12C renal
UO-31 renal = test system: UO-31 renal
TK-10 renal = test system: TK-10 renal
CAKI-1 renal = test system: CAKI-1 renal
A498 renal = test system: A498 renal
CCRF-CEM leukemia = test system: CCRF-CEM leukemia
MOLT-4 leukemia = test system: MOLT-4 leukemia
SR leukemia = test system: SR leukemia
RPMI-8226 leukemia = test system: RPMI-8226 leukemia
OVCAR-8 ovarian = test system: OVCAR-8 ovarian
OVCAR-5 ovarian = test system: OVCAR-5 ovarian
OVCAR-4 ovarian = test system: OVCAR-4 ovarian
SK-OV-3 ovarian = test system: SK-OV-3 ovarian
IGROV1 ovarian = test system: IGROV1 ovarian
OVCAR-3 ovarian = test system: OVCAR-3 ovarian
HS 578T breast = test system: HS 578T breast
NCI/ADR-RES ovarian = test system: NCI/ADR-RES ovarian
EKVX NSCLC = test system: EKVX NSCLC
ACHN renal = test system: ACHN renal

Measured: growth

C=C1SC(=Nc2c(C)cccc2C)N(c2nc(Cl)nc(Cl)n2)C12CCCCC2
inactive: SN12C renal 107% | UO-31 renal 75.6% | TK-10 renal 108% | CAKI-1 renal 96.6% | A498 renal 113% | CCRF-CEM leukemia 95.9% | MOLT-4 leukemia 95.5% | SR leukemia 81.4% | RPMI-8226 leukemia 99.8% | OVCAR-8 ovarian 98.8% | OVCAR-5 ovarian 118% | OVCAR-4 ovarian 101% | SK-OV-3 ovarian 99% | IGROV1 ovarian 97.4% | OVCAR-3 ovarian 101% | HS 578T breast 113% | NCI/ADR-RES ovarian 105%

O=Cc1ccc(Cl)c(Cl)c1
inactive: EKVX NSCLC 109% | SN12C renal 110% | UO-31 renal 80.1% | TK-10 renal 98% | ACHN renal 103% | CAKI-1 renal 111% | A498 renal 83.3% | CCRF-CEM leukemia 97.8% | MOLT-4 leukemia 106% | SR leukemia 98% | RPMI-8226 leukemia 105% | OVCAR-8 ovarian 101% | OVCAR-5 ovarian 99.8% | OVCAR-4 ovarian 95.8% | SK-OV-3 ovarian 112% | IGROV1 ovarian 83.7% | OVCAR-3 ovarian 116% | NCI/ADR-RES ovarian 95.4%

N#CCCN1C(=O)CCC1C(=O)O (configuration not stated)
active: MOLT-4 leukemia -26.9%
inactive: EKVX NSCLC 112% | SN12C renal 106% | UO-31 renal 101% | TK-10 renal 103% | ACHN renal 101% | CAKI-1 renal 102% | A498 renal 98.9% | CCRF-CEM leukemia 108% | SR leukemia 92.9% | RPMI-8226 leukemia 95.2% | OVCAR-8 ovarian 98.1% | OVCAR-5 ovarian 105% | OVCAR-4 ovarian 114% | SK-OV-3 ovarian 145% | IGROV1 ovarian 107% | OVCAR-3 ovarian 115% | NCI/ADR-RES ovarian 119%

CCOC(=O)C(C#N)=C1CCN(C)CC1
inactive: EKVX NSCLC 112% | SN12C renal 97% | UO-31 renal 87.5% | TK-10 renal 108% | ACHN renal 97.9% | CAKI-1 renal 92.4% | A498 renal 100% | CCRF-CEM leukemia 99.2% | MOLT-4 leukemia 58.5% | SR leukemia 79.9% | RPMI-8226 leukemia 102% | OVCAR-8 ovarian 93% | OVCAR-5 ovarian 111% | OVCAR-4 ovarian 119% | SK-OV-3 ovarian 118% | IGROV1 ovarian 96.9% | OVCAR-3 ovarian 117% | NCI/ADR-RES ovarian 115%

O=C(CCl)Oc1ccc([N+](=O)[O-])cc1
inactive: EKVX NSCLC 112% | SN12C renal 116% | UO-31 renal 60.8% | TK-10 renal 109% | ACHN renal 109% | CAKI-1 renal 124% | A498 renal 133% | CCRF-CEM leukemia 95.9% | MOLT-4 leukemia 105% | RPMI-8226 leukemia 103% | OVCAR-8 ovarian 102% | OVCAR-5 ovarian 107% | OVCAR-4 ovarian 106% | SK-OV-3 ovarian 133% | IGROV1 ovarian 106% | OVCAR-3 ovarian 121% | HS 578T breast 128% | NCI/ADR-RES ovarian 105%

CCOc1ccccc1NC(=O)CCl
inactive: EKVX NSCLC 111% | SN12C renal 94.5% | UO-31 renal 116% | TK-10 renal 94.5% | ACHN renal 108% | CAKI-1 renal 95.6% | A498 renal 113% | CCRF-CEM leukemia 63.5% | MOLT-4 leukemia 70.2% | SR leukemia 74.8% | RPMI-8226 leukemia 88.8% | OVCAR-8 ovarian 86.9% | OVCAR-5 ovarian 124% | OVCAR-4 ovarian 45.9% | SK-OV-3 ovarian 109% | OVCAR-3 ovarian 95.4% | HS 578T breast 94.9% | NCI/ADR-RES ovarian 106%

CC(C)c1ccccc1NC(=O)N1CCC(C(C)C)CC1
inactive: SN12C renal 106% | UO-31 renal 85.6% | TK-10 renal 127% | CAKI-1 renal 92.3% | A498 renal 99.3% | CCRF-CEM leukemia 101% | MOLT-4 leukemia 90.8% | SR leukemia 92.4% | RPMI-8226 leukemia 105% | OVCAR-8 ovarian 105% | OVCAR-5 ovarian 117% | OVCAR-4 ovarian 96.7% | SK-OV-3 ovarian 105% | IGROV1 ovarian 106% | OVCAR-3 ovarian 113% | HS 578T breast 102% | NCI/ADR-RES ovarian 111%

CC(=O)c1cc(O)ccc1O
inactive: EKVX NSCLC 112% | SN12C renal 97.4% | UO-31 renal 88.9% | TK-10 renal 93.6% | ACHN renal 110% | A498 renal 90.6% | CCRF-CEM leukemia 73.7% | MOLT-4 leukemia 92.8% | SR leukemia 94.2% | RPMI-8226 leukemia 119% | OVCAR-8 ovarian 95.9% | OVCAR-5 ovarian 99.9% | OVCAR-4 ovarian 108% | SK-OV-3 ovarian 107% | IGROV1 ovarian 117% | OVCAR-3 ovarian 119% | HS 578T breast 110% | NCI/ADR-RES ovarian 92.8%

Cc1ccc(S(=O)(=O)CCCl)cc1
inactive: EKVX NSCLC 97.6% | SN12C renal 99% | UO-31 renal 74.2% | TK-10 renal 97.4% | ACHN renal 98.2% | CAKI-1 renal 117% | A498 renal 95.2% | CCRF-CEM leukemia 101% | SR leukemia 90% | RPMI-8226 leukemia 101% | OVCAR-8 ovarian 101% | OVCAR-5 ovarian 101% | OVCAR-4 ovarian 107% | SK-OV-3 ovarian 124% | IGROV1 ovarian 123% | OVCAR-3 ovarian 131% | HS 578T breast 102% | NCI/ADR-RES ovarian 105%

Cc1c(-c2ccc(C3CCCCC3)cc2)nc2ccc(F)cc2c1C(=O)O
active: CAKI-1 renal -2.23% | SR leukemia 7.53%
inactive: SN12C renal 45.2% | UO-31 renal 34.3% | TK-10 renal 74.7% | ACHN renal 43% | A498 renal 89.7% | CCRF-CEM leukemia 35.7% | MOLT-4 leukemia 15.2% | RPMI-8226 leukemia 56.1% | OVCAR-8 ovarian 37.6% | OVCAR-5 ovarian 76.7% | OVCAR-4 ovarian 84.2% | SK-OV-3 ovarian 58.2% | IGROV1 ovarian 29.7% | OVCAR-3 ovarian 41% | HS 578T breast 75.3% | NCI/ADR-RES ovarian 45.7%

O=C(O)Cc1ccc(Cl)cc1
inactive: EKVX NSCLC 79.2% | SN12C renal 122% | UO-31 renal 99.4% | TK-10 renal 107% | ACHN renal 103% | A498 renal 95.9% | CCRF-CEM leukemia 132% | SR leukemia 44.8% | RPMI-8226 leukemia 99.1% | OVCAR-8 ovarian 97.7% | OVCAR-5 ovarian 111% | OVCAR-4 ovarian 107% | SK-OV-3 ovarian 121% | IGROV1 ovarian 109% | OVCAR-3 ovarian 150% | HS 578T breast 99.6% | NCI/ADR-RES ovarian 109%
active: MOLT-4 leukemia 8.9%

COc1nc(Nc2cccc(C(F)(F)F)c2)nc(OC)n1
inactive: SN12C renal 102% | UO-31 renal 84.3% | TK-10 renal 111% | ACHN renal 110% | CAKI-1 renal 103% | A498 renal 85.3% | CCRF-CEM leukemia 95.5% | MOLT-4 leukemia 86.4% | SR leukemia 95% | RPMI-8226 leukemia 94.7% | OVCAR-8 ovarian 96% | OVCAR-5 ovarian 116% | OVCAR-4 ovarian 105% | SK-OV-3 ovarian 97.9% | IGROV1 ovarian 93.1% | OVCAR-3 ovarian 103% | HS 578T breast 98.6% | NCI/ADR-RES ovarian 104%

Clc1ccc(-c2noc(/C=C\c3ccccc3)n2)cc1
inactive: SN12C renal 105% | UO-31 renal 83.5% | TK-10 renal 115% | ACHN renal 98.3% | CAKI-1 renal 96.1% | A498 renal 93.7% | CCRF-CEM leukemia 92.3% | MOLT-4 leukemia 98.4% | SR leukemia 97.8% | RPMI-8226 leukemia 110% | OVCAR-8 ovarian 98.7% | OVCAR-5 ovarian 99.6% | OVCAR-4 ovarian 102% | SK-OV-3 ovarian 95.1% | IGROV1 ovarian 96.3% | OVCAR-3 ovarian 102% | HS 578T breast 119% | NCI/ADR-RES ovarian 108%
